Results on 8 compounds are retold here after PubChem BioAssay (NCI).

This is part of a sample that, as a whole, favours compounds with a hit. Of some 83,000 tested, about 20% had one in any assay.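 Plates (96-well) were seeded with cells, treated with compound at one concentration, and incubated for 48 hours before percent growth was determined.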 Values without a mark were called inactive. Active and inactive are the calls of the source. How the source made its calls: active means growth percent below 10; inactive means the rest.

Experiment in all cases: NCI-60 one-dose screen, 48 h (100 = growth as untreated, 0 = no growth, -100 = all killed)
Holding throughout (conditions): 10 µM unless noted

Experiment [1] has as its system MALME-3M melanoma.
In experiment [2] the test system is MDA-MB-231 breast.
Experiment [3] has as its system RXF 393 renal.
In experiment [4] the test system is SF-268 CNS.
Experiment [5] concerns SF-295 CNS.
In experiment [6] the test system is SF-539 CNS.
The test system of experiment [7] is UACC-257 melanoma.
Experiment [8] relates to M14 melanoma.
For experiment [9], the system named is HCT-15 colon.
Experiment [10] deals with HT29 colon.
Experiment [11] has as its system SNB-75 CNS.
Experiment [12] relates to SNB-19 CNS.
Experiment [13] deals with U251 CNS.
The subject of experiment [14] is SK-MEL-5 melanoma.
The test system of experiment [15] is UACC-62 melanoma.
Experiment [16] relates to LOX IMVI melanoma.
Experiment [17] relates to SK-MEL-28 melanoma.
Experiment [18] has as its system SK-MEL-2 melanoma.
Experiment [19] concerns PC-3 prostate.

On to `COc1ccc(-c2nc3sccn3c2-c2ccnc(S(C)(=O)=O)n2)cc1`, for which the growth in experiment [1] was 75.1%; in experiment [2], 84.3%; in experiment [3] it was 97.5%; in experiment [4], 95%; in [5], 74.9%; in experiment [6] it was 109%. The growth in experiment [7] was 111%; in experiment [8] it was 102%; in experiment [9], 84.3%; in experiment [10] it was 89%; in [11], 61.1%; in experiment [12] it was 64.2%. Besides, the growth in [13] is 94.4%; in experiment [14], 98.9%; in [15], 77.1%; in experiment [16] it was 68.8%; in [17] it was 43.7%; in experiment [18], 100%.
Consider `O=C1CCCN1C1CCN(Cc2cc3ccccc3[nH]c2=O)c2ccccc21` (stereo unspecified), for which the growth was 76.4% in experiment [1]; 92.6% in experiment [2]; 99.4% in experiment [3]; 94.7% in [4]; 72.3% in experiment [5]; 97.2% in [6]. Moreover, the growth is 114% in experiment [7]; 86.1% in [8]; 92.4% in experiment [9]; 92.9% in experiment [10]; 79.3% in experiment [11]; 96.8% in experiment [12]. The growth in experiment [13] was 96.1%; in [14], 86.1%; in [15] it was 85.5%; in experiment [16] it was 90.4%; in experiment [17], 103%; in experiment [18], 96.1%.
For `C=Cc1nn2c(CCC(=O)c3nc4ccccc4[nH]3)nnc2s1`, the growth in [1] was 108%; in [2], 101%; in experiment [3], 106%; in [4] it was 101%; in experiment [5], 99.7%; in experiment [6] it was 113%. The growth is 110% in experiment [7]; 92.9% in experiment [8]; 101% in [9]; 105% in [10]; 110% in experiment [11]; 107% in [12]. The growth was 104% in [13]; 98% in [19]; 98.2% in experiment [14]; 102% in [15]; 95% in experiment [16]; 113% in experiment [17]. For the same compound, in experiment [18], the growth is 97.5%.
With `CCCCCCC/C(=N\N=C(N)N)c1ccc(O)cc1`, the growth in experiment [1] is 50.6%; in [2], -22.5% (active); in [3], -35.5% (active); in experiment [4] it was 45%; in experiment [5], 55.7%; in [6], 63.5%. Also, the growth in [7] is 27.1%; in [8], 24.9%; in experiment [9], 64%; in experiment [10], 3.57% (active); in [11], 81.6%; in [12] it was 37.1%. Also, the growth in experiment [13] was 30.7%; in [19], 24.6%; in experiment [15], 51.4%; in experiment [16], 31.4%; in experiment [17], 60.4%; in [18], 48.3%.
`CCCCCCCC/C=C/CCCCCCCC1=NC(C)(C)CN1CC(C)O` (stereo unspecified): the growth is 68.5% in experiment [1]; 30.5% in experiment [2]; 14.7% in experiment [3]; 55.5% in experiment [4]; 32.4% in experiment [5]; 29.2% in experiment [6]. Also, the growth was 87.2% in [7]; 31.8% in [8]; 18.3% in experiment [9]; -64.8% (active) in [10]; 32% in experiment [11]; 72.3% in experiment [12]. For the same compound, the growth in experiment [13] was -17% (active); in experiment [19] it was 42%; in [14], 53.3%; in [15] it was 3.95% (active); in [16], -99.4% (active); in experiment [17], 53.2%. Further, in [18], the growth was 33%.
Regarding `ClC1C2CC(c3ccccc32)C1Cl` (stereo unspecified), the growth was 126% in experiment [1]; 107% in [2]; 110% in [3]; 110% in experiment [4]; 123% in experiment [5]; 95.8% in experiment [6]. Moreover, the growth was 112% in experiment [7]; 103% in experiment [8]; 109% in [9]; 100% in experiment [10]; 102% in experiment [11]; 104% in [12]. Also, the growth in experiment [13] was 106%; in experiment [19], 104%; in [14], 113%; in [15], 101%; in experiment [17], 108%; in experiment [18], 104%.
Take `O=C1c2nsnc2C(=O)c2c(F)c(F)c(F)c(F)c21`: the growth in experiment [1] is -45.9% (active); in [2], -68.2% (active); in experiment [3], -96.4% (active); in experiment [4], -15.6% (active); in [5] it was -37% (active); in experiment [6], -74.1% (active). Also, the growth is -97.3% (active) in experiment [7]; -90.8% (active) in [8]; -59.1% (active) in experiment [9]; -54.8% (active) in experiment [10]; -76.4% (active) in [11]; -86.8% (active) in experiment [12]. Moreover, the growth in experiment [13] was -76.3% (active); in experiment [19], 7.59% (active); in experiment [14], -61.1% (active); in experiment [15], -86.9% (active); in experiment [17], -92.5% (active); in experiment [18], -75.4% (active).
For `COc1cc(C(=O)/C=C/c2cccnc2Nc2ccccc2)cc(OC)c1OC`, the growth in experiment [1] was -71.5% (active); in experiment [2], -61.1% (active); in experiment [3] it was -97.4% (active); in experiment [4] it was -81.1% (active); in experiment [5] it was 17.3%; in experiment [6], -54.8% (active). Moreover, the growth was -88.2% (active) in experiment [7]; -70% (active) in experiment [8]; -33.7% (active) in experiment [9]; -70.2% (active) in [10]; -16% (active) in experiment [11]; -72.5% (active) in experiment [12]. In addition, the growth in [13] is -94.8% (active); in experiment [14] it was -99.4% (active); in experiment [15] it was -84.2% (active); in [16] it was -49.9% (active); in experiment [17], -97.5% (active); in experiment [18], -56.5% (active).
